The record followed here is PubChem BioAssay (NCI).

The panel holds about 83,000 compounds, 20% with a hit somewhere; the sample as a whole holds those more often.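 Interpretation: 100, growth as untreated; towards 0, rising growth inhibition; 0, no net growth; 0 to -100, cell death. Compounds scoring below 10 were considered active.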 A number with no mark means an inactive call. The source made the active and inactive calls.

This experiment relates to KM12 colon. The experiment is described as follows: NCI-60 one-dose screen, 48 h (100 = growth as untreated, 0 = no growth, -100 = all killed). The following applies: 10 µM unless noted.
As for `O=C(Cn1c(-c2ccc([N+](=O)[O-])cc2)nc2ccccc21)NNC(=O)c1cccnc1`, the growth is 87.2%.
Next, `O=C(Cn1cc(CN2C(=O)c3ccccc3S2(=O)=O)nn1)Nc1nc2ccccc2s1`: 103%; `CCN1CC(=O)N(/N=C2\C(=O)Nc3ccccc32)C1=S`: 94.7%.
In the case of `O=C1NCCC12CCN(c1c(Cl)cncc1-c1ccc(O)cc1)CC2` it was 105%; in that of `COP(=O)(OC)C(C)(C)CC(=O)CC(C#N)(C#N)C(C#N)C#N`, 104%.
In the case of `COc1ccc(-c2nc3c(c(-c4ccccc4)nn3-c3ccccc3)c(-c3ccc(N4CCN(C)CC4)cc3)c2C#N)cc1` it was 95.6%; in that of `C#Cc1cccc(Nc2ncnc3ccc(-c4cncc(NS(C)(=O)=O)c4)cc23)c1`, 36.1%.
On to `Cc1ccc(Sc2nnc(/N=C3\C(=O)Nc4ccccc43)s2)cc1`, for which the growth is 98.1%.
In the case of `CN(C)c1ccc(/C=C/C(=O)c2ccc(-n3cc(CN4CCN(c5cc6c(cc5F)c(=O)c(C(=O)O)cn6C5CC5)CC4)nn3)cc2)cc1` it was 32.9%.
Consider `CCOC(=O)CSc1ncnc2c1c(-c1ccccc1)c(-c1ccccc1)n2-c1ccc(C)cc1`, for which the growth was 50.2%.
Next, `O=C(CCCCCCN1CC(=O)N2[C@H](c3cc(Br)cs3)c3[nH]c4ccccc4c3C[C@H]2C1=O)NO`: 47.2%; `Cn1c(O)c(C=NCCN=Cc2c(O)n(C)c(=O)n(C)c2=O)c(=O)n(C)c1=O`: 98.7%.
In the case of `C/C(Nc1ccc(Cl)c(Cl)c1)=C1\CCOC1=O` it was 96.2%.
In the case of `C=C1C(=O)O[C@H]2[C@H]1CC/C(COC(=O)CCSCCC(=O)OC/C1=C/CC[C@@]3(C)O[C@H]3[C@H]3OC(=O)C(=C)[C@@H]3CC1)=C\CC[C@@]1(C)O[C@@H]21` it was 34.3%; in that of `Cc1ccc(/C=N/Nc2nc(Nc3ccccc3)nc(-n3nc(C)cc3C)n2)cc1`, 25.6%.
On to `O=C(CCc1nnc(Cn2cnc3nc[nH]c3c2=O)o1)c1nc2ncccc2[nH]1`, for which the growth was 105%.
On to `O=C1NC(=O)c2c1c1c3ccccc3ccc1c1[nH]c3ccc(Br)cc3c21`, for which the growth is 4.99% (active).
Regarding `Nc1nc(=S)c2ncn(C3OC(COP(=O)(O)O)C(O)C3O)c2[nH]1` (stereo not given), the growth was 18.4%.
As for `CC12CCC3c4ccccc4CCC3(CO1)C2` (stereo not given), the growth is 110%.
Consider `O=Cc1ccc([N+](=O)[O-])s1`, for which the growth was 102%.
As for `CC(C)c1ccc(COCc2cc(CN3CCCC3)c(O)c3ncccc23)cc1`, the growth is 14.1%.
In the case of `COCCNC(=O)c1ccc(-c2nc3ccc4[nH]ncc4c3c3c2CCCC3)cc1` it was 19.7%; in that of `C/C(=N/O)c1ccc(F)cc1`, 106%.
On to `COc1ccc2nc(NC(=O)CSc3nnc4n3S(=O)(=O)c3ccccc3N4C)sc2c1`, for which the growth was 111%.
In the case of `CN(Cc1ccc(C(F)(F)F)cc1)CC(O)C(=O)Nc1ccc(Cl)cc1` (stereo not given) it was -36.1% (active).
In the case of `Cc1ccc2c3c(c(=O)[nH]c2c1)C1(C(C#N)=C(N)O3)c2cc(Br)ccc2-c2ccc(Br)cc21` it was 6.52% (active); in that of `CC1(C)CC[C@]2(c3nnc(-c4ccncc4)o3)CC[C@H]3C(=CC[C@H]4[C@@]3(C)CC[C@H]3C(C)(C)C(=O)CC[C@]43C)[C@@H]2C1`, 70%.
In the case of `C=C(C)[C@@H]1CC[C@]2(C(=O)N3CCN(C)CC3)CC[C@]3(C)[C@H](CC[C@@H]4[C@@]5(C)CC(=C/c6ccncc6)/C(=N/O)C(C)(C)[C@@H]5CC[C@]43C)[C@@H]12` it was 72.1%.
Turning to `Oc1ccc(CCn2c(O)c(/C=C3\CN=c4ccccc4=N3)sc2=S)cc1`, the growth is 5.46% (active).
On to `CCNC(=O)c1[nH]cc(-c2ccccc2)c1-c1cc(OC)c2c(c1OC)OCO2`, for which the growth was 121%.
In the case of `C[C@]12C=CC(=O)C=C1CCC1C2[C@@H](O)C[C@@]2(C)C1CC[C@]2(O)C(=O)COC(=O)CCC(=O)O` (stereo not given in full) it was 109%; in that of `C=CCc1c(O)c(C(=O)/C=C/c2ccc(Cl)cc2)c(OC)c2ccoc12`, 41.1%.
Take `COc1cc(-n2cc(-c3cc(O)c(C/C=C(\C)CCC=C(C)C)c(O)c3)nn2)cc2c1O[C@]1(C)CC[C@@H](O)C(C)(C)[C@H]1C2`: the growth was 15.9%.
Turning to `O=C(CSc1nc2ccc([N+](=O)[O-])cc2[nH]1)Nc1cccc(C(F)(F)F)c1`, the growth is 17.1%.
`COc1ccc(C(=O)Nc2ncc(Cc3ccc(F)cc3)s2)cc1`: the growth is 3.05% (active).
